Among the data in PubChem BioAssay (NCI) are growth values, retold here.

About 83,000 compounds went through this panel and 20% of them were active in at least one assay; those are over-represented in the sample as a whole.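 Plates (96-well) were seeded with cells, treated with compound at one concentration, and incubated for 48 hours before percent growth was determined.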 Values without a mark were called inactive. Calls of active or inactive are those of the source. Rule for the calls: active = growth percent below 10; inactive = the rest.

Among the test systems are DU-145 prostate; K-562 leukemia; MALME-3M melanoma; MDA-MB-231 breast; RXF 393 renal; SF-268 CNS; SF-295 CNS; SF-539 CNS; UACC-257 melanoma; M14 melanoma; HCT-15 colon; HT29 colon; SNB-75 CNS; SNB-19 CNS; U251 CNS; PC-3 prostate; SK-MEL-5 melanoma; UACC-62 melanoma; LOX IMVI melanoma.
Test in all cases: NCI-60 one-dose screen, 48 h (100 = growth as untreated, 0 = no growth, -100 = all killed)
Settings in all cases: 10 µM unless noted

For the compound `N#Cc1nc(-c2ccc(Cl)cc2)cc(-c2ccc(Nc3nc(N4CCCCC4)nc(N4CCCCC4)n3)cc2)c1N`, the growth was 105% with DU-145 prostate; 105% in the test on K-562 leukemia; 107% in the test on MALME-3M melanoma; 114% in the test with MDA-MB-231 breast; 115% in the test on RXF 393 renal; 101% with SF-268 CNS. Further, the growth in the test on SF-295 CNS was 101%; in the test with SF-539 CNS it was 103%; with UACC-257 melanoma, 105%; with M14 melanoma it was 104%; with HCT-15 colon it was 108%; in the test with HT29 colon it was 113%. Besides, the growth with SNB-75 CNS is 81.5%; in the test on SNB-19 CNS it was 104%; in the test with U251 CNS, 102%; with PC-3 prostate, 91.6%; with SK-MEL-5 melanoma, 97.6%; with UACC-62 melanoma, 106%. The growth with LOX IMVI melanoma was 95.8%.
In the case of `COc1cc(CN2CCO[C@H](COc3cccc(F)c3)C2)ccc1Cl`, the growth in the test with DU-145 prostate is 41.5%; in the test with K-562 leukemia, 21.1%; in the test with MALME-3M melanoma, 63.8%; with MDA-MB-231 breast it was 33.2%; in the test on RXF 393 renal, 79.3%; in the test with SF-268 CNS, 48.2%. Also, the growth in the test on SF-295 CNS is 28%; in the test with SF-539 CNS, 59.5%; in the test on UACC-257 melanoma, 19.2%; with M14 melanoma it was 39.1%; with HCT-15 colon it was 26.3%; in the test on HT29 colon it was 42.6%. Besides, the growth in the test on SNB-75 CNS was 45%; in the test on SNB-19 CNS it was 29.8%; in the test on U251 CNS it was 27.5%; in the test on PC-3 prostate, 27.8%; in the test with SK-MEL-5 melanoma, 37.7%; in the test on UACC-62 melanoma, 44.7%. Besides, the growth in the test on LOX IMVI melanoma is 50.7%.
As to `CNCc1cccc2c1OCCOCCOCCC(C)S(=O)(=O)c1ccc(cc1)-c1cnc(N)c(n1)C(=O)N2` (configuration not stated), the growth in the test with DU-145 prostate was 24.1%; in the test on K-562 leukemia it was 7.1% (active); with MALME-3M melanoma, 75.3%; with MDA-MB-231 breast, 57.4%; in the test on RXF 393 renal, 16.4%; with SF-268 CNS, 54.2%. The growth was 98.8% in the test on SF-295 CNS; 25% with SF-539 CNS; 50.6% in the test with UACC-257 melanoma; 52% with M14 melanoma; 17.8% with HCT-15 colon; 15.1% in the test with HT29 colon. Besides, the growth with SNB-75 CNS was 10.5%; in the test on SNB-19 CNS it was 53.8%; in the test with U251 CNS, 19.2%; in the test on PC-3 prostate it was 32.3%; with SK-MEL-5 melanoma, 78.8%; with UACC-62 melanoma, 60.6%. Moreover, the growth with LOX IMVI melanoma is 48.8%.
On to `CN1CCN(Cc2ccc(NC(=O)c3ccc(C#N)c(C#Cc4cnc(N)c5ncccc45)c3)cc2C(F)(F)F)CC1`, for which the growth with DU-145 prostate is 28.8%; in the test on K-562 leukemia, -5.03% (active); with MALME-3M melanoma, -52% (active); in the test on MDA-MB-231 breast it was -2.17% (active); in the test on RXF 393 renal, 41.9%; with SF-268 CNS, 94.1%. Further, the growth in the test on SF-295 CNS is 103%; with SF-539 CNS, 54.5%; in the test on UACC-257 melanoma, -20.1% (active); in the test on M14 melanoma, 3.5% (active); with HCT-15 colon it was 1.93% (active); in the test on HT29 colon it was 4.28% (active). Further, the growth with SNB-75 CNS is 112%; with SNB-19 CNS, 115%; with U251 CNS, 55.6%; in the test on PC-3 prostate it was 81.1%; in the test on SK-MEL-5 melanoma, 87%; in the test with UACC-62 melanoma, 58.8%. The growth in the test on LOX IMVI melanoma was 82.5%.
With `COc1cc2c(cc1C)NC(=O)/C2=C\c1c[nH]c2ccccc12`, the growth in the test on DU-145 prostate was 78.6%; in the test with K-562 leukemia, 40.6%; in the test with MALME-3M melanoma, 75.9%; with MDA-MB-231 breast it was 60.8%; in the test with RXF 393 renal, 47%; in the test with SF-268 CNS, 81.6%. In addition, the growth in the test with SF-295 CNS was 26.4%; in the test on SF-539 CNS, 69.7%; in the test with UACC-257 melanoma, 90%; in the test with M14 melanoma, 80.9%; in the test with HCT-15 colon, 58.4%; in the test on HT29 colon, 35.4%. The growth in the test with SNB-75 CNS is 37.9%; in the test on SNB-19 CNS it was 84.7%; in the test on U251 CNS, 61.5%; in the test on PC-3 prostate, 53.3%; in the test with SK-MEL-5 melanoma, 73.8%; with UACC-62 melanoma, 77.9%. Moreover, the growth in the test with LOX IMVI melanoma was 44.9%.
Take `Cc1ccc(NC(=O)Cn2nncc2CN2C(=O)CSC2=O)cc1C`: the growth with DU-145 prostate is 106%; in the test on K-562 leukemia it was 106%; in the test on MALME-3M melanoma it was 99%; in the test with MDA-MB-231 breast, 111%; in the test with RXF 393 renal, 103%; in the test on SF-268 CNS, 98.5%. In addition, the growth is 103% in the test on SF-295 CNS; 101% with SF-539 CNS; 102% in the test with UACC-257 melanoma; 105% with M14 melanoma; 94.5% in the test on HCT-15 colon; 105% with HT29 colon. In addition, the growth with SNB-75 CNS is 93.3%; in the test on SNB-19 CNS, 97.9%; in the test on U251 CNS it was 103%; with PC-3 prostate, 99.3%; in the test on SK-MEL-5 melanoma it was 98.7%; in the test on UACC-62 melanoma it was 102%. Also, the growth in the test on LOX IMVI melanoma is 93.6%.
As for `Fc1ccc2c(CN3CCO[C@H](COc4cccc(Cl)c4)C3)c[nH]c2c1`, the growth with DU-145 prostate was 42.6%; in the test on K-562 leukemia it was 32.1%; with MALME-3M melanoma, 81.9%; in the test on MDA-MB-231 breast it was 66.8%; in the test with RXF 393 renal, 82.9%; with SF-268 CNS it was 81.1%. The growth is 41.1% in the test on SF-295 CNS; 56.7% in the test on SF-539 CNS; 53.6% in the test on UACC-257 melanoma; 54.4% in the test on M14 melanoma; 59.1% with HCT-15 colon; 47.4% in the test with HT29 colon. In addition, the growth is 59% in the test on SNB-75 CNS; 56.8% in the test on SNB-19 CNS; 44.7% in the test on U251 CNS; 36.7% with PC-3 prostate; 63.4% with SK-MEL-5 melanoma; 60.2% in the test on UACC-62 melanoma. Moreover, the growth in the test with LOX IMVI melanoma was 45.9%.
As to `COc1cccc2nc(Nc3cccc(NC(=O)c4ccc(N5CCN(C)CC5)c(C(F)(F)F)c4)c3)ccc12`, the growth is 29.4% in the test on DU-145 prostate; -49.1% (active) with K-562 leukemia; -10.5% (active) with MALME-3M melanoma; 29.5% in the test on MDA-MB-231 breast; -2.23% (active) with RXF 393 renal; 35.5% with SF-268 CNS. Besides, the growth in the test on SF-295 CNS was -0.464% (active); in the test with SF-539 CNS it was -27.9% (active); with UACC-257 melanoma, -21.9% (active); in the test with M14 melanoma, 10.1%; in the test on HCT-15 colon, -10.4% (active); with HT29 colon, -67.7% (active). The growth with SNB-75 CNS was -7.68% (active); in the test on SNB-19 CNS it was 48.4%; with U251 CNS, -24.6% (active); in the test with PC-3 prostate it was 22%; with SK-MEL-5 melanoma it was 48.8%; in the test on UACC-62 melanoma it was -38.4% (active). The growth with LOX IMVI melanoma was -96.7% (active).
